PubChem BioAssay AID488789 (Broad Institute, 2010)
Measured potencies and affinities stand elsewhere. Results filed as inconclusive are left out. Calls of active or inactive are those of the source.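 Rule for the calls: active = samples whose fitted half-maximal inhibition concentration is no more than ten times the top valid dose tested; inconclusive = flat response between -70 and -30, or invalid curve fit; inactive = flat within 30 of zero, potency above limit, or signal rising.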

These compounds were tested against Trypsin (Sus scrofa) (UniProt P00761) (assay: trypsin protease activity blockade – biochemical, quenched peptide fluorescence, cherry-pick, selectivity assay for Rce1 protease inhibitor project, dose response (AID 488789;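 note: more negative means stronger trypsin inhibition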)). Conditions: porcine trypsin, quenched peptide cleavage fluorescence; series mostly up to 10 µM.
Chain of Trypsin (Sus scrofa) (P00761 whole entry, looked up): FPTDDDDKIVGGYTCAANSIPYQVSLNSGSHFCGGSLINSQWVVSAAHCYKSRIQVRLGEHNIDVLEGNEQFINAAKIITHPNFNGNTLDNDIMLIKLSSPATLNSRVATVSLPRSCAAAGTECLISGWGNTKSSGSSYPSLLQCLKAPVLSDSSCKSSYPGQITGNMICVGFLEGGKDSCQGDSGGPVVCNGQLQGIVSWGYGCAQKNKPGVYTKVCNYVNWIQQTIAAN

outcome, inactive:
Cc1cccc2sc(N(CCN(C)C)C(=O)c3ccc4ccccc4c3)nc12
CCOC(=O)C[n+]1ccc2c([nH]c3ccccc32)c1C
COc1ccc(OC)c(Cc2nnc(CCC(=O)N3CCN(C4CCCC4)CC3)o2)c1
CC(=O)NC(Cc1c[nH]c2ccccc12)C(=O)O (configuration not stated)
Cc1cc(C)n2nc(CC(=O)NNC(=O)c3ccc(N(C)C)cc3)nc2n1
C[C@@]12CCC=C[C@H]1[C@H](c1ccc(/C=C/c3ccccc3)cc1F)N(Cc1ccccc1)C2=O
CS(=O)(=O)c1ccc(C(=O)OCC(=O)N(CCc2ccccc2)Cc2ccccc2)cc1
COC(=O)c1ccccc1NC(=O)NCc1cccnc1
CCN(CC)CCN(C(=O)c1cc2ccccc2cc1OC)c1nc2ccc(F)cc2s1
CCCOc1ccc(-c2c(C(=O)N/N=C/c3cccs3)nnn2-c2nonc2N)cc1
Cc1cc(=O)n2ccccc2c1C#N
CCn1cc(/C=C(\NC(=O)c2ccccc2F)C(=O)N2CCCC2)c2ccccc21
CCOc1ccc(N(CC(=O)NC2CC3CCC2C3)S(=O)(=O)c2ccccc2)cc1 (configuration not stated)
COc1cccc(C(=O)Nc2nnc(SCC(=O)NC3CCCC3)s2)c1
COc1cc2c(cc1OC)C(C)N(C(=O)CCNC(=O)c1ccccc1)CC2 (configuration not stated)
COc1cccc(CNc2nc3nc(C)cc(C)n3n2)c1
CC(=O)NN1C(=O)c2ccccc2NC1c1ccccc1 (configuration not stated)
CCCCN(C)CCNC(=O)c1cc2c(-c3cccc(OC)c3)nn(C)c2s1
Cc1ccc(NC(=O)CCc2ccc(S(=O)(=O)NC3CCCCC3)cc2)cc1
O=S(=O)(c1ccccc1)c1nc(-c2ccco2)oc1N1CCCCC1
Cc1cc(C)c2nc(N(CCCN(C)C)C(=O)c3ccc4c(c3)CCCC4)sc2c1
O=C(CN(C1CCCCC1)C1CCCCC1)N1CCc2ccccc2C1
NCCCn1c(C(=O)c2cc(Cl)c(N)c(Cl)c2)c2ccc(C(F)(F)F)cc2[n+]1[O-]
COC(=O)C1CCCN1S(=O)(=O)c1ccc2ccccc2c1 (configuration not stated)
C=C(C)CSc1nc2sc3c(c2c(=O)n1-c1ccc(OC)cc1)CCN(C)C3
CC(Cc1cccs1)NC(=O)Nc1ccc([N+](=O)[O-])cc1 (configuration not stated)
Cc1ccsc1/C=N/NC(=O)c1nnn(-c2nonc2N)c1C(C)C
CCN(CC)CCNC(=O)c1[nH]c2ccc(OCc3ccccc3)cc2c1C
Cc1ccc(OCCN2C(=O)C(=O)c3cc(C)ccc32)cc1
Cc1nc(N2CCOCC2)c2c(C)c(C(=O)Nc3ccccc3C(F)(F)F)sc2n1
COC(C/C=C/[C@@H](O)[C@H](C)OCc1ccccc1)OC
O=C(CCNS(=O)(=O)c1ccc2[nH]c(=O)oc2c1)NCc1ccccc1
Cc1ccc(-c2csc(N3CCN(c4cc5c(cc4Cl)nc(-c4ccncc4)n5CCOCCO)CC3)n2)cc1
Cc1cccc(OCCN2C(=O)C(=O)c3cc(C)ccc32)c1
CCN(Cc1ccccc1)S(=O)(=O)c1ccc(C(=O)N(CCCN(C)C)c2nc3cc(C)cc(C)c3s2)cc1
CCN(CC)CCNC(=O)CSc1c2c(nc3cc(Cl)ccc13)CCCC2
COc1ccc(-n2c(SCc3ccc([N+](=O)[O-])cc3)nnc2-c2ccc(C)cc2)cc1
